Reference: PubChem BioAssay (NCATS)
Measured potencies and affinities stand elsewhere. Unmarked numbers belong to inactive results. How the calls were made is not given here.

conditions: Ebola virus entry assay, green fluorescence channel
Further: 0% is about no effect.

| Structure (SMILES) | efficacy |
| --- | --- |
| O=C(O)CSCC(=O)NC1CCSC1=O (stereo unspecified) | -14.4% |
| CC[C@]12CCCN3CCc4c(n(c5ccccc45)[C@@](O)(C(=O)OC)C1)[C@@H]32 | -18% |
| CC(C)(Oc1ccc(Cl)cc1)C(=O)O | -14.9% |
| NC(=O)c1ncn([C@@H]2O[C@H](CO)[C@@H](O)[C@H]2O)c1O | -21.3% |
| COP(=S)(OC)SCN1C(=O)c2ccccc2C1=O | -28.1% |
| O=C1OC(CCN2CCCCC2)OC1(c1ccccc1)c1ccccc1 (stereo unspecified) | -23.4% |
| CC(=O)OCC(COC(C)=O)OC(C)=O | 12.7% |
| O=C1OC(c2ccc(O)c(S(=O)(=O)O)c2)(c2ccc(O)c(S(=O)(=O)O)c2)c2c(Br)c(Br)c(Br)c(Br)c21 | 32.9% |
| COc1cc2c(cc1OC)CN(C(=O)[C@H](C)N[C@@H](CCc1ccccc1)C(=O)O)[C@H](C(=O)O)C2 | -27.9% |
| CC(C)=CCC[C@@](C)(O)[C@H]1CC=C(C)CC1 | -15.6% |
| CC(C)(C)NCC(O)COc1cccc2c1C[C@H](O)[C@H](O)C2 (stereo partly specified) | 21.3% |
| Nc1ccc(C(=O)Nc2ccccc2N)cc1 | -27% |
| Nc1nc(-c2ccccc2)c(Br)c(=O)[nH]1 | -17% |
| Cc1ncc(CO)c(C=O)c1O | -24.1% |
| CCCc1nn(C)c2c(=O)[nH]c(-c3cc(S(=O)(=O)N4CCN(C)CC4)ccc3OCC)nc12 | 14.7% |
| C[N+](C)(CCOc1ccccc1)Cc1cccs1 | -18.5% |
| COc1nccnc1NS(=O)(=O)c1ccc(N)cc1 | -13.7% |
| O=C(Cn1ccnc1[N+](=O)[O-])NCc1ccccc1 | -10.1% |
| O=c1[nH]oc2c1CCNC2 | 22.4% |
| COc1cnc(NS(=O)(=O)c2ccc(N)cc2)nc1 | -24.4% |
| CSCC[C@H](NC(=O)[C@H](Cc1c[nH]c2ccccc12)NC(=O)CCNC(=O)OC(C)(C)C)C(=O)N[C@@H](CC(=O)O)C(=O)N[C@@H](Cc1ccccc1)C(N)=O | 9.45% |
